From PubChem BioAssay (Tox21) come the findings set out here.

Test [1] can be described thus: qHTS assay to identify small molecule antagonists of the estrogen receptor beta (ER-beta) signaling pathway - cell viability counter screen (AID 1259382).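 Also: HEK293T cells carrying ER-beta-UAS-bla reporter stimulated with estradiol; series mostly up to about 92 µM; nearly all actives have a fitted effect of over 55% in size.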 The procedure, abridged: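 Readout: luminescence, CellTiter-Glo, same wells as bla assay. System: ER-beta-UAS-bla GripTite HEK293T, 2% charcoal-stripped FBS. Exposure: compounds plus 1nM 17-beta-estradiol, 16 hr, 37C.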
(In general: qHTS replaces the single test concentration by a dilution series.)

The target in test [2] is Estrogen receptor (Homo sapiens) (UniProt P03372). Briefly: qHTS assay to identify small molecule agonists of the estrogen receptor alpha (ER-alpha) signaling pathway in the presence of an antagonist (AID 1259383; calls by dose curve; also: top concentration of the series differs between compounds; nearly all actives have a fitted effect of over 15% in size). In a few lines:
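Quantitative HTS confirmation: compounds titrated at 15 concentrations onto estrogen-deprived VM7Luc4E2 cells carrying a four-ERE luciferase construct, with ICI-182,780 present at 10.0nM final. Signal is luminescence after 22hr exposure.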

Test [3] can be described thus: qHTS assay to identify small molecule agonists of the estrogen receptor alpha (ER-alpha) signaling pathway in the presence of an antagonist - cell viability counter screen (AID 1259386).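 Also: series mostly up to about 92 µM; cells exposed to compounds for 22 h at 37 °C before the viability read; nearly all actives have a fitted effect of over 30% in size.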 In a few lines: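 The test measures whether compounds kill ER-alpha reporter cells (VM7Luc4E2) under antagonist co-treatment (ICI-182,780, 10.0nM). Fluorescence from CellTiter-Fluor is read after a 22hr exposure.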

Test [4] in a line: qHTS assay to identify small molecule antagonists of the progesterone receptor (PR) signaling pathway - cell viability counter screen (AID 1346798). Also: series mostly up to about 92 µM; nearly all actives have a fitted effect of over 50% in size. The procedure, abridged:
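ATP content as viability readout: CellTiter-Glo luminescence, 30 min room temperature, in PR-UAS-bla HEK293T cells after 16 hr compound/R5020 treatment at 37C and 5% CO2.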

Test [5] can be described thus: qHTS assay to identify small molecule agonists of the progesterone receptor (PR) signaling pathway - cell viability counter screen (AID 1346799; calls by dose curve; also: nearly all actives have a fitted effect of over 45% in size). In a few lines: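 Cytotoxicity in PR-bla HEK293T cells: 16 h compound, 37C; CellTiter-Glo added post-FRET read; luminescence after 30 min RT.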
Test [6] can be described thus: qHTS assay to identify small molecule antagonists of the TGF-beta/Smad signaling pathway - cell viability counter screen (AID 1346824). Also: nearly all actives have a fitted effect of over 50% in size. The procedure, abridged:
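Cytotoxicity counter-screen run in the same wells as the beta-lactamase Smad reporter read: CellTiter-Glo luminescence after 30 min at room temperature. HEK 293T SBE-bla cells had 5 hr compound exposure at 37 C with TGF-beta1 (0.25 ng/mL stock).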

Test [7] can be described thus: qHTS assay to identify small molecule agonists of the TGF-beta/Smad signaling pathway - cell viability counter screen (AID 1346829). Also: top concentration of the series differs between compounds; nearly all actives have a fitted effect of over 45% in size. In a few lines: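 In parallel with the Smad reporter read, viability of HEK 293T cells stably carrying SBE-bla is quantified by ATP luminescence following 5 hr compound treatment.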
The nature of test [8]: qHTS assay to identify small molecule agonists of the TGF-beta/Smad signaling pathway (AID 1346859; active = well fitted activation curve with a large enough effect in the signal ratio in the repeat runs, not every such curve was filed as active; the % refers to the signal ratio; also: series mostly up to about 77 µM). The procedure, abridged: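 Stable Smad binding element-beta-lactamase HEK 293T cells; 5 hr compound exposure at 37 C under 5% CO2; 2 hr room-temperature substrate step; fluorescence excited at 405 nm, collected at 460 nm and 530 nm.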
The target of test [9] is Thyrotropin-releasing hormone receptor (Homo sapiens) (UniProt P34981). Briefly: qHTS assay to identify small molecule antagonists of the thyrotropin-releasing hormone receptor (TRHR) signaling pathway (AID 1346877; active = well fitted inhibition curve with a large enough effect in the repeat runs, not every such curve was filed as active; also: series mostly up to about 51 µM). The procedure, abridged:
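Overnight-plated (18 h, 37 °C) HEK293 cells expressing TRHR were dye-loaded 2 h, treated with compound, then stimulated with TRH at 1 nM final. Fluorescence intensity was captured every second for 3 min.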

The target is the same in test [10]. Briefly: qHTS assay to identify small molecule agonists of the thyrotropin-releasing hormone receptor (TRHR) signaling pathway (AID 1346891; calls by dose curve;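 also: HEK293 cells expressing TRHR with calcium dye readout; series mostly up to about 58 µM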). The procedure, abridged: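 In 1536-format, 1500 TRHR-Hek293 cells per well grew 18 h, took up calcium dye for 2 h at 37 °C, received compound, and were read kinetically; 15-point titrations, triplicates.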
Test [11] is described as follows: Human pregnane X receptor (PXR) small molecule agonists, qHTS cell viability counter screen (AID 1346977). Also: nearly all actives have a fitted effect of over 50% in size. The procedure, abridged: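 Readout is CellTiter-Fluor fluorescence from PXR-Luc HepG2 cells. Plated cells rested 5hr, then were treated with compounds for 24hr at 37C and 5% CO2, with reagent present during the last hour.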
The nature of test [12]: Caspase-3/7 induction in HepG2 cells by small molecules, qHTS assay (AID 1346978). Also: nearly all actives have a fitted effect of over 15% in size. The procedure, abridged:
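Caspase-3/7 induction was measured by Caspase-Glo 3/7 luminescence (30 min, room temperature) after a 17 hr compound exposure of wild-type HepG2 cells seeded at 2,000 per well and pre-incubated 5 hr.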

Test [13] can be described thus: Caspase-3/7 induction in CHO-K1 cells by small molecules, qHTS assay (AID 1346980). Also: nearly all actives have a fitted effect of over 15% in size. In a few lines:
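Luminescent Caspase-Glo 3/7 read (30min, room temperature) quantified apoptosis induction. Cells were wild-type CHO-K1, treated with compound for 17hr at 37 C and 5% CO2.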

A short description of test [14]: Caspase-3/7 induction in HepG2 cells by small molecules, qHTS cell viability counter screen (AID 1346981). Also: series mostly up to about 92 µM; nearly all actives have a fitted effect of over 30% in size. The procedure, abridged: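 Treatment of HepG2 cells with DMSO-delivered compounds ran 16 hr at 37 C following a 5-hr pre-incubation of 2,000 cells/well. CellTiter-Fluor fluorescence, read after 1 hr, served as the viability measure in a qHTS format.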
Test [15] can be described thus: qHTS assay to identify small molecule agonists or antagonists of the thyroid stimulating hormone receptor (TSHR) signaling pathway - wild type cell line counter screen (AID 1259384; calls by dose curve). In a few lines: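 Counter screen in untransfected Hek293: compounds (15-point titration, triplicate) plus phosphodiesterase inhibitor Ro20-1724 added after 18 h plating; 30 min RT. Intracellular cAMP via competitive d2/cryptate immunoassay, 1 h incubation.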

Test [16] addresses Thyrotropin receptor (Homo sapiens) (UniProt P16473). Briefly: qHTS assay to identify small molecule antagonists of the thyroid stimulating hormone receptor (TSHR) signaling pathway (AID 1259385; calls by dose curve; also: nearly all actives have a fitted effect of over 20% in size). In a few lines:
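Antagonist mode: compound-treated TSHR-expressing HEK293 cells were stimulated with 1.5 ng/mL TSH (final) in presence of Ro20-1724 for 30 min at RT. HTRF cAMP detection after 1 h; each compound tested at 15 concentrations, triplicate.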

The target of test [17] is Progesterone receptor (Homo sapiens) (UniProt P06401). Briefly: qHTS assay to identify small molecule agonists of the progesterone receptor (PR) signaling pathway (AID 1346784; calls by dose curve; also: nearly all actives have a fitted effect of over 30% in size). In a few lines:
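Using charcoal-stripped serum (2%) to limit endogenous steroids, PR-UAS-bla HEK 293T cells received compounds for 16 hr at 37C after 6 hr plating; beta-lactamase FRET fluorescence was recorded following 2 hr substrate loading at room temperature.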

Test [18] shares this target. The experiment in a line: qHTS assay to identify small molecule antagonists of the progesterone receptor (PR) signaling pathway (AID 1346795; active = well fitted inhibition curve with a large enough effect in the signal ratio in the repeat runs, not every such curve was filed as active; the % refers to the signal ratio; also: potency is read from the fitted curve at half-maximal effect). In a few lines: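 Inhibition of R5020-induced (1 nM final) beta-lactamase reporter signal in PR-UAS-bla HEK293T cells was scored by FRET fluorescence after overnight (16 hr) compound treatment.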
Test [19] is described as follows: Caspase-3/7 induction in CHO-K1 cells by small molecules, qHTS cell viability counter screen (AID 1346979). Also: nearly all actives have a fitted effect of over 35% in size. Also: potency is read from the fitted curve at half-maximal effect. The procedure, abridged: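 To flag cytotoxic compounds, treated CHO-K1 wild-type cells were given CellTiter-Fluor at 16hr and read fluorescently after 1hr at 37C; the caspase-3/7 luminescence was measured in these same wells.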
The target in test [20] is Nuclear receptor subfamily 1 group I member 2 (Homo sapiens) (UniProt O75469). Briefly: Human pregnane X receptor (PXR) small molecule agonists, qHTS assay (AID 1346982). Also: nearly all actives have a fitted effect of over 35% in size. Also: potency is read from the fitted curve at half-maximal effect. In a few lines:
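Stable HepG2 line reporting PXR-mediated CYP3A4 expression via luciferase. Treatment: 24 hr with compounds in DMSO at 37 C. Detection: ONE-Glo luminescence.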

Unmarked numbers belong to inactive results. Records with an inconclusive call do not appear. Activity calls are given as the source filed them. Unless noted, calls follow the shape of the dose curve; as a rule, active = well fitted curve in the direction sought with a large enough effect in the repeat runs; inconclusive = weak or mixed curves; inactive = no such curve, though single readings can be large; an effect the other way counts as inactive or inconclusive.
% is scaled to controls: 0 for no effect and ±100 for the full control effect.

Sequence of Progesterone receptor (Homo sapiens) (P06401 whole entry, looked up): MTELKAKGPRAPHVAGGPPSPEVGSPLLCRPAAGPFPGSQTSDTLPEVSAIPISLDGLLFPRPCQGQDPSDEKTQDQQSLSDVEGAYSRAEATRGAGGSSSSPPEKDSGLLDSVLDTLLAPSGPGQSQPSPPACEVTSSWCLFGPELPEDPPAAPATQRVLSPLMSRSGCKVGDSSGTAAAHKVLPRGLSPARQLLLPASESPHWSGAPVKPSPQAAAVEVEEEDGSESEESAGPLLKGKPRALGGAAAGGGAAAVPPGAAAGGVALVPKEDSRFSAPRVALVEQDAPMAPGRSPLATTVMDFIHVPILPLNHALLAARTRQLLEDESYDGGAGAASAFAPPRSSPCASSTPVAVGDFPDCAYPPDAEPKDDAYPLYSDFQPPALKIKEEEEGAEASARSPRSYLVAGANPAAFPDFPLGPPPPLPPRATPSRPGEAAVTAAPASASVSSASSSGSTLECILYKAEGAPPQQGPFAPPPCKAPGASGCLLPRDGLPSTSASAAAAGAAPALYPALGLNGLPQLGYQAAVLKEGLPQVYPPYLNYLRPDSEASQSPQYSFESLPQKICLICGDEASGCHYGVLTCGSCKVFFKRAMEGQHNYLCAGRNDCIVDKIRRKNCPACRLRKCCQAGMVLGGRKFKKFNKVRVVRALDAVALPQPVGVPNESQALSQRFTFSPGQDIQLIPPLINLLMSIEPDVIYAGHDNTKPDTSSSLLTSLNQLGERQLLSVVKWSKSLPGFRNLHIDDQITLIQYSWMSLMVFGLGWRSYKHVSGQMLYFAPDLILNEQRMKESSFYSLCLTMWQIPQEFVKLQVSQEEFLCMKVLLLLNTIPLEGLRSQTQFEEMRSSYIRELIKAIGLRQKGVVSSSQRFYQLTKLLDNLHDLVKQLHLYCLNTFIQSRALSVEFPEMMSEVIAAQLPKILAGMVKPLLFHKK
Sequence of Estrogen receptor (Homo sapiens) (P03372 whole entry, looked up): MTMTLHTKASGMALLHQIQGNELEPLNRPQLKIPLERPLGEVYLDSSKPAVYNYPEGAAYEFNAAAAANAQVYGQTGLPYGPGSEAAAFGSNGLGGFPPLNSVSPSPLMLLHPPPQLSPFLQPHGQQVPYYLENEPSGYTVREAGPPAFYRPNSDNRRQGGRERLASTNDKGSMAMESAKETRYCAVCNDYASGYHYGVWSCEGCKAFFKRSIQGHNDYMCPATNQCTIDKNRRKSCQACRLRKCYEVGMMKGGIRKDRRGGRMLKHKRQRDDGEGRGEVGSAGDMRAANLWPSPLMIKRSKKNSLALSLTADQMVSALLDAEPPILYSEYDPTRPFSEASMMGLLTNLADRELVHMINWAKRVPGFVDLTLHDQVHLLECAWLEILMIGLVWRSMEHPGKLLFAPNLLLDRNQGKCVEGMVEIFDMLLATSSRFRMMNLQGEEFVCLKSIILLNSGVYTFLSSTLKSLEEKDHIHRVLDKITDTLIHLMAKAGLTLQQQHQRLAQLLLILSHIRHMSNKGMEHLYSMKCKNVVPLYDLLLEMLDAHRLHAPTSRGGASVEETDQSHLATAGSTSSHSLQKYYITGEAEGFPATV
Sequence of Thyrotropin-releasing hormone receptor (Homo sapiens) (P34981 whole entry, looked up): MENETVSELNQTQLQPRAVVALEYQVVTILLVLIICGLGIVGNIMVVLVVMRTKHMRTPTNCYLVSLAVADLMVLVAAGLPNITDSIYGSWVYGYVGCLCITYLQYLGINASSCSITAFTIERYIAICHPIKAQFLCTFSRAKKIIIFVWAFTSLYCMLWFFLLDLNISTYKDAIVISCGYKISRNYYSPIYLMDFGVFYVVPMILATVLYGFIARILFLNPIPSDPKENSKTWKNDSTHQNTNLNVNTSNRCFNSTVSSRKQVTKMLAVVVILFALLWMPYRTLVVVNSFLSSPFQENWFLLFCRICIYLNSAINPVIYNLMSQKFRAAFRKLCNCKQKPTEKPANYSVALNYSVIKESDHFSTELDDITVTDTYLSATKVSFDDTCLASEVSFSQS
Sequence of Thyrotropin receptor (Homo sapiens) (P16473 whole entry, looked up): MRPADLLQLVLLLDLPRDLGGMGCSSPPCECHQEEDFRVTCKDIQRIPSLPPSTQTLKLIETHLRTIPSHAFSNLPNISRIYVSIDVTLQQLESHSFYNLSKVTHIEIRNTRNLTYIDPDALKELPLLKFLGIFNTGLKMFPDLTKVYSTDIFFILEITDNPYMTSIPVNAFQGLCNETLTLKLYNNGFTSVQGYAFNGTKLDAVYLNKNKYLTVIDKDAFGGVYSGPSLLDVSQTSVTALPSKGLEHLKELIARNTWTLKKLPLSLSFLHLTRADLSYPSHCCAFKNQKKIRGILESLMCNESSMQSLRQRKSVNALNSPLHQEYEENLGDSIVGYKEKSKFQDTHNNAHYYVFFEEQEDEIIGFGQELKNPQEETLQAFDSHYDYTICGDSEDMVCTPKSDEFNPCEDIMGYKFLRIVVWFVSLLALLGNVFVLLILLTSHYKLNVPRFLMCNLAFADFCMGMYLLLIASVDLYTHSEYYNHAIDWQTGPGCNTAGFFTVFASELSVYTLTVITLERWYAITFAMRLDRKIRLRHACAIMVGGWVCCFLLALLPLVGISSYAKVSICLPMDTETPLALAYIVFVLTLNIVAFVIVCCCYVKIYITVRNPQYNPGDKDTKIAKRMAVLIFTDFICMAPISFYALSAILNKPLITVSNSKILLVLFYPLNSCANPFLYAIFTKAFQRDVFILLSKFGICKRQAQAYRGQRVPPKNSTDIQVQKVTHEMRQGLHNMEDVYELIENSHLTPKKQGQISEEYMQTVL
Sequence of Nuclear receptor subfamily 1 group I member 2 (Homo sapiens) (O75469 whole entry, looked up): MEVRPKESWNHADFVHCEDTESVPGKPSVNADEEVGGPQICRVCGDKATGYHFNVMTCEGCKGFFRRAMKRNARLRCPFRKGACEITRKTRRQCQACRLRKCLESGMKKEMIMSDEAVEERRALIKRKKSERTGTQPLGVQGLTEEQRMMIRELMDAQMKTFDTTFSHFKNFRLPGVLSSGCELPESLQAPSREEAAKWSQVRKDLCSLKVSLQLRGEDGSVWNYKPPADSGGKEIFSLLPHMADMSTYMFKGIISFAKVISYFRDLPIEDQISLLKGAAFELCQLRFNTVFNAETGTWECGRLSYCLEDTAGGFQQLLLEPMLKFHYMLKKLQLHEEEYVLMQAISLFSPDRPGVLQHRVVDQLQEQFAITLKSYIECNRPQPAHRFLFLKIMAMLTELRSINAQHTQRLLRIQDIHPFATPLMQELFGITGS

In the case of `Oc1ccc2c(c1)CCC2`, the Potency result in test [1], in test [2], in [3], in test [4], in test [5] and in [6] was “inactive” in each case. Also, the Potency result in [7], in test [9], in test [10], in test [11], in [12] and in test [13] was “inactive” throughout. Besides, the Potency entry in test [14] was “inactive”. The outcome in test [8] was inactive.

As for `CCCCNc1ccc(NCCCC)c2c1C(=O)c1ccccc1C2=O`, the activity change, negative = cytotoxicity in [1] was 15.6% [at 19 µM]; in test [4], -7.34% [at 18.9 µM]; in test [5], -18.3% [at 19 µM]; in [7] it was 2.74% [at 15.8 µM]; in test [11], -9.38% [at 19 µM]; in [14], -16.6% [at 19 µM]. Also, the activation was -0.833% [at 19 µM] in test [2], 0% [at 19 µM] in [17] and 0.206% [at 15.8 µM] in [8]. The cAMP activity change in test [15] is -7.38% [at 18.9 µM, stronger effect = higher value]. Further, the activity change, negative = inhibition in test [16] was -5.35% [at 19 µM]; in test [18] it was 12.4% [at 18.9 µM]. Moreover, the viability change, negative = cytotoxic in test [6] was 4.33% [at 15.8 µM]. Also, the activity, negative = inhibition in test [9] was 0.3% [at 10.5 µM]. Further, in test [12], the caspase activation is -1.98% [at 19 µM]. Moreover, the Potency in test [19] was 13 µM (active). The caspase-3/7 activation in test [13] was 2.79% [at 19 µM].

Take `c1ccc2c(c1)-c1ccc3ccc4cccc5cc-2c1c3c45`: the Potency result in [1], in [2], in [15], in [4], in test [5] and in test [6] was “inactive” each time. Further, the Potency result in test [7], in test [9], in test [10], in test [11], in test [12] and in [13] was “inactive” in each case.

As for `[Cl][Dy]([Cl])[Cl]`, the Potency entry in test [1], in test [2], in test [15], in [16], in test [5] and in test [6] was “inactive” throughout. Moreover, the Potency result in test [7], in test [9], in test [11], in [12], in test [19] and in test [13] was “inactive” in each case. In test [14], the Potency entry was “inactive”. Also, the outcome in test [17] and in test [8] was inactive.

Regarding `CCOC(=O)C1=NN(c2ccc(Cl)cc2Cl)C(C)(C(=O)OCC)C1` (stereo not drawn), the Potency result in test [1], in [2], in test [15], in [3], in [4] and in [5] was “inactive” in each case. Besides, the Potency entry in test [6], in test [7], in test [9], in test [10], in test [11] and in test [12] was “inactive” each time. The Potency entry in test [19], in test [13] and in test [14] was “inactive” in each case. The compound was classed as inactive in [17] and in [8]. Besides, the Potency in [18] was 27.3 µM (active); in test [20], 54.5 µM (active).

Turning to `CCN(CC)c1ccc(C=O)cc1`, the Potency entry in test [1], in test [2], in test [15], in [3], in [4] and in test [5] was “inactive” each time. Also, the Potency entry in [6], in test [7], in test [9], in test [10], in [11] and in test [12] was “inactive” in each case. For the same compound, the Potency result in test [19], in test [13] and in [14] was “inactive” each time. Further, the call in test [17] and in test [8] was inactive.

Turning to `Clc1cccc(Cl)n1`, the Potency result in [1], in [2], in [3], in test [4], in test [5] and in test [6] was “inactive” each time. For the same compound, the Potency result in test [7], in test [11], in test [12], in test [13], in [14] and in test [20] was “inactive” in each case. Also, the outcome in [17] and in test [8] was inactive.
